PubChem BioAssay (NCI)
About 83,000 compounds went through this panel and 20% of them were active in at least one assay; those are over-represented in the sample as a whole.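 Step 1: grow cells in 96-well plates. Step 2: add test compound at a single concentration. Step 3: incubate 48 h. Step 4: record percent growth.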 Active and inactive are the calls of the source. How the source made its calls: active means growth percent below 10; inactive means the rest.

Tests used:
Experiment in all cases: NCI-60 one-dose screen, 48 h (100 = growth as untreated, 0 = no growth, -100 = all killed)
Conditions in all cases: 10 µM unless noted
SR leukemia = tested on: SR leukemia
RPMI-8226 leukemia = tested on: RPMI-8226 leukemia
OVCAR-8 ovarian = tested on: OVCAR-8 ovarian
OVCAR-5 ovarian = tested on: OVCAR-5 ovarian
OVCAR-4 ovarian = tested on: OVCAR-4 ovarian
SK-OV-3 ovarian = tested on: SK-OV-3 ovarian
IGROV1 ovarian = tested on: IGROV1 ovarian
OVCAR-3 ovarian = tested on: OVCAR-3 ovarian
HS 578T breast = tested on: HS 578T breast
NCI/ADR-RES ovarian = tested on: NCI/ADR-RES ovarian
T-47D breast = tested on: T-47D breast
BT-549 breast = tested on: BT-549 breast
MDA-MB-435 melanoma = tested on: MDA-MB-435 melanoma
SW-620 colon = tested on: SW-620 colon
MCF7 breast = tested on: MCF7 breast
HCT-116 colon = tested on: HCT-116 colon
HCC-2998 colon = tested on: HCC-2998 colon
KM12 colon = tested on: KM12 colon

Measured: growth

COc1cnc2c(c1)C(=O)c1c-2n(CCCN2CCOCC2)c(=O)c2cc(F)ccc12
inactive: OVCAR-4 ovarian 15.7% | IGROV1 ovarian 12.2% | HS 578T breast 12.5% | BT-549 breast 13.3% | HCC-2998 colon 13.2%
active: SR leukemia 1.17% | RPMI-8226 leukemia -19.2% | OVCAR-8 ovarian 0.87% | OVCAR-5 ovarian -13.2% | SK-OV-3 ovarian -25.1% | OVCAR-3 ovarian -29.9% | NCI/ADR-RES ovarian 4.01% | T-47D breast -16% | MDA-MB-435 melanoma -14.2% | SW-620 colon 6.66% | MCF7 breast 1.93% | HCT-116 colon -77.1% | KM12 colon -14.4%

O=C1NCCc2c1noc2-c1ccccc1
inactive: SR leukemia 103% | RPMI-8226 leukemia 113% | OVCAR-8 ovarian 109% | OVCAR-5 ovarian 103% | OVCAR-4 ovarian 114% | SK-OV-3 ovarian 91.3% | IGROV1 ovarian 99.5% | OVCAR-3 ovarian 113% | HS 578T breast 111% | NCI/ADR-RES ovarian 98.6% | T-47D breast 89.3% | BT-549 breast 97% | MDA-MB-435 melanoma 106% | SW-620 colon 109% | MCF7 breast 92.9% | HCT-116 colon 88.3% | HCC-2998 colon 99.9% | KM12 colon 103%

CC(C)=CCCC(C)c1ccc(C)c2c1OCN(CC1CCNCC1)C2 (stereo not drawn)
active: SR leukemia -8.52% | T-47D breast -94.4% | HCT-116 colon -37.2% | HCC-2998 colon -82.1%
inactive: RPMI-8226 leukemia 23.7% | OVCAR-8 ovarian 75.3% | OVCAR-5 ovarian 81.1% | OVCAR-4 ovarian 91.7% | SK-OV-3 ovarian 87% | IGROV1 ovarian 78.7% | OVCAR-3 ovarian 77.2% | HS 578T breast 64.3% | NCI/ADR-RES ovarian 83.5% | BT-549 breast 55.8% | MDA-MB-435 melanoma 14.7% | SW-620 colon 28% | MCF7 breast 36.6% | KM12 colon 38.4%

CC(NC(N)=S)c1ccccc1 (stereo not drawn)
inactive: SR leukemia 100% | RPMI-8226 leukemia 116% | OVCAR-8 ovarian 106% | OVCAR-5 ovarian 97.5% | OVCAR-4 ovarian 106% | SK-OV-3 ovarian 99.3% | IGROV1 ovarian 110% | OVCAR-3 ovarian 111% | HS 578T breast 98.9% | NCI/ADR-RES ovarian 106% | T-47D breast 89.6% | BT-549 breast 118% | MDA-MB-435 melanoma 106% | SW-620 colon 98.7% | MCF7 breast 94.5% | HCT-116 colon 107% | KM12 colon 104%

COc1cnc2c(c1)C(=O)c1c-2n(CCCN2CCCC2)c(=O)c2cc(F)ccc12
inactive: HS 578T breast 23.8% | MDA-MB-435 melanoma 16% | HCC-2998 colon 16.9%
active: SR leukemia -9.13% | RPMI-8226 leukemia -22.8% | OVCAR-8 ovarian -13.3% | OVCAR-5 ovarian 5.78% | OVCAR-4 ovarian 4.61% | SK-OV-3 ovarian -24.6% | IGROV1 ovarian 4.37% | OVCAR-3 ovarian -29.1% | NCI/ADR-RES ovarian -3.22% | T-47D breast -4.54% | BT-549 breast -6.57% | SW-620 colon -33.2% | MCF7 breast 3.93% | HCT-116 colon -77.3% | KM12 colon -12.6%

CC(C)Sc1nc(-c2ccc(Br)cc2)c(C#N)c(N2CCCCC2)n1
inactive: SR leukemia 106% | RPMI-8226 leukemia 98.8% | OVCAR-8 ovarian 98.6% | OVCAR-5 ovarian 88.7% | OVCAR-4 ovarian 95.1% | SK-OV-3 ovarian 110% | IGROV1 ovarian 104% | OVCAR-3 ovarian 104% | HS 578T breast 107% | NCI/ADR-RES ovarian 102% | T-47D breast 94.3% | BT-549 breast 109% | MDA-MB-435 melanoma 95.7% | SW-620 colon 102% | MCF7 breast 93.1% | HCT-116 colon 100% | HCC-2998 colon 121% | KM12 colon 95.9%

Nc1nc(SCc2cccnc2)c2ncn(C3OC(CO)C(O)C3O)c2n1 (stereo not drawn)
inactive: SR leukemia 118% | RPMI-8226 leukemia 115% | OVCAR-8 ovarian 97.1% | OVCAR-5 ovarian 90.1% | OVCAR-4 ovarian 112% | SK-OV-3 ovarian 107% | IGROV1 ovarian 98.6% | OVCAR-3 ovarian 99.9% | HS 578T breast 109% | NCI/ADR-RES ovarian 102% | T-47D breast 110% | BT-549 breast 98.1% | MDA-MB-435 melanoma 104% | SW-620 colon 97.9% | MCF7 breast 94.9% | HCT-116 colon 93.8% | HCC-2998 colon 96.6% | KM12 colon 98.4%

c1ccc(Nc2ccc(Nc3nc(-c4ccccc4)nc4ccccc34)cc2)cc1
inactive: SR leukemia 52.1% | RPMI-8226 leukemia 48.9% | OVCAR-8 ovarian 76.3% | OVCAR-5 ovarian 81.5% | OVCAR-4 ovarian 94.1% | SK-OV-3 ovarian 107% | IGROV1 ovarian 96.7% | OVCAR-3 ovarian 101% | HS 578T breast 92.9% | NCI/ADR-RES ovarian 79% | T-47D breast 47.9% | BT-549 breast 93.8% | MDA-MB-435 melanoma 87.5% | SW-620 colon 75.7% | MCF7 breast 80.6% | HCT-116 colon 74.9% | HCC-2998 colon 89% | KM12 colon 36.4%

Cc1ccccc1NC(=O)N/C(N)=N/c1nc2ccccc2s1
inactive: RPMI-8226 leukemia 16.3% | OVCAR-8 ovarian 19.7% | OVCAR-5 ovarian 35.5% | OVCAR-4 ovarian 65% | SK-OV-3 ovarian 65% | IGROV1 ovarian 14.7% | HS 578T breast 42.1% | T-47D breast 61.1% | SW-620 colon 25.8% | MCF7 breast 19% | HCT-116 colon 10.2% | HCC-2998 colon 17.2% | KM12 colon 14.9%
active: SR leukemia 8.11% | OVCAR-3 ovarian 1.83% | NCI/ADR-RES ovarian 8.91% | BT-549 breast -2.9% | MDA-MB-435 melanoma -11.4%

CC1C(=O)NC2=Nc3ccccc3C(=O)NN21 (stereo not drawn)
inactive: SR leukemia 91.3% | RPMI-8226 leukemia 90.3% | OVCAR-8 ovarian 99.7% | OVCAR-5 ovarian 96.5% | OVCAR-4 ovarian 107% | SK-OV-3 ovarian 105% | IGROV1 ovarian 79.6% | OVCAR-3 ovarian 116% | HS 578T breast 108% | NCI/ADR-RES ovarian 103% | T-47D breast 81.4% | BT-549 breast 96.9% | MDA-MB-435 melanoma 111% | SW-620 colon 97.8% | MCF7 breast 73.9% | HCT-116 colon 90.4% | HCC-2998 colon 100% | KM12 colon 101%

NC(=O)c1cc(Cl)ccc1NC(=O)c1ccccc1-c1ccccc1
inactive: RPMI-8226 leukemia 19% | OVCAR-8 ovarian 32% | OVCAR-5 ovarian 54.4% | OVCAR-4 ovarian 48.3% | SK-OV-3 ovarian 33.1% | IGROV1 ovarian 30% | HS 578T breast 33.8% | NCI/ADR-RES ovarian 20.7% | T-47D breast 26.9% | SW-620 colon 27.4% | MCF7 breast 25.4% | HCT-116 colon 23.2% | HCC-2998 colon 49.3% | KM12 colon 16.9%
active: SR leukemia 5.82% | OVCAR-3 ovarian -30.7% | MDA-MB-435 melanoma -63.7%

COc1ccc2nc(-c3ccc(Cl)cc3)cc(-c3nnc(SCC(=O)Nc4ccc(C(C)=O)cc4)n3-c3ccccc3)c2c1
inactive: SR leukemia 83.7% | RPMI-8226 leukemia 104% | OVCAR-8 ovarian 102% | OVCAR-5 ovarian 96.4% | OVCAR-4 ovarian 93.7% | SK-OV-3 ovarian 93.9% | IGROV1 ovarian 107% | OVCAR-3 ovarian 96.8% | HS 578T breast 99.5% | NCI/ADR-RES ovarian 95.2% | T-47D breast 87.2% | BT-549 breast 87.5% | MDA-MB-435 melanoma 100% | SW-620 colon 108% | HCT-116 colon 100% | HCC-2998 colon 97.7% | KM12 colon 95.3%
